Hits are enriched below; roughly 12% of the tested compounds scored in any of these assays.
BAZ2B block = inhibitors of human BAZ2B bromodomain | AlphaScreen BAZ2B-H3K14Ac peptide displacement | 4.4% of 360,000 active | Potency, µM (series often up to 114 µM), inactives show at the highest dose activity change, negative = inhibition, actives largely listed as inhibitors; note: % is set by controls: 0 for no effect and ±100 for the full control effect; nearly all actives have a fitted effect of over 60% in size
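AlphaScreen displacement of biotin-H3(5-23)K14Ac peptide (50 nM final) from BAZ2B (50 nM final) in PBS pH 7.4, 0.01% Tween-20; complex preformed 30 min RT, then compounds (top 110 uM) 30 min RT, beads 20 min dark.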
Sfp inh = inhibitors of Bacillus subtilis Sfp phosphopantetheinyl transferase. Q9F4F7. Biochemical Sfp PPTase activity, qHTS. Potency, µM, for inactives: largest response in the series, negative = inhibition, most hits filed as inhibitors. 3.5% of 310,000 active. AID 1490;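 note: the enzyme is Sfp with the accession as filed and its product quenches rhodamine fluorescence; 0% = enzyme reaction without inhibitor and -100% = no enzyme wells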
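Compounds were incubated with enzyme (final 15 nM) for 15 min at room temperature before substrate addition started the reaction. Fluorescence at 525 nm excitation, 598 nm emission was recorded immediately and after 30 minutes.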
G9a block = G9a (human) methyltransferase inhibition; G9a H3K9 monomethylation, AlphaScreen, 2 h; Potency, µM (series often up to 102 µM), inactives show at the highest dose activity, negative = inhibition, actives largely listed as inhibitors; 8.8% of 350,000 active; AID 504332; note: % is set by controls: 0 for no effect and ±100 for the full control effect; nearly all actives have a fitted effect of over 75% in size
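Readings reflect AlphaScreen signal from monomethyl-H3K9 antibody detection. HMT at 20 nM; substrate b-H3K9 500 nM; cofactor SAM 20 uM; 2 h RT reaction; compounds tested as titrations in qHTS with 15 min preincubation.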
JMJD2A Tudor inh = blocks the human JMJD2A Tudor domain; O75164; AlphaScreen JMJD2A-Tudor / H3K4me3 peptide binding; Potency, µM (series often up to 114 µM), without a hit: at the top dose activity change, negative = inhibition, actives largely listed as inhibitors; 4.4% of 390,000 active; note: % is set by controls: 0 for no effect and ±100 for the full control effect; nearly all actives have a fitted effect of over 50% in size
Target sequence (O75164 whole entry, looked up, the tested form may be a part): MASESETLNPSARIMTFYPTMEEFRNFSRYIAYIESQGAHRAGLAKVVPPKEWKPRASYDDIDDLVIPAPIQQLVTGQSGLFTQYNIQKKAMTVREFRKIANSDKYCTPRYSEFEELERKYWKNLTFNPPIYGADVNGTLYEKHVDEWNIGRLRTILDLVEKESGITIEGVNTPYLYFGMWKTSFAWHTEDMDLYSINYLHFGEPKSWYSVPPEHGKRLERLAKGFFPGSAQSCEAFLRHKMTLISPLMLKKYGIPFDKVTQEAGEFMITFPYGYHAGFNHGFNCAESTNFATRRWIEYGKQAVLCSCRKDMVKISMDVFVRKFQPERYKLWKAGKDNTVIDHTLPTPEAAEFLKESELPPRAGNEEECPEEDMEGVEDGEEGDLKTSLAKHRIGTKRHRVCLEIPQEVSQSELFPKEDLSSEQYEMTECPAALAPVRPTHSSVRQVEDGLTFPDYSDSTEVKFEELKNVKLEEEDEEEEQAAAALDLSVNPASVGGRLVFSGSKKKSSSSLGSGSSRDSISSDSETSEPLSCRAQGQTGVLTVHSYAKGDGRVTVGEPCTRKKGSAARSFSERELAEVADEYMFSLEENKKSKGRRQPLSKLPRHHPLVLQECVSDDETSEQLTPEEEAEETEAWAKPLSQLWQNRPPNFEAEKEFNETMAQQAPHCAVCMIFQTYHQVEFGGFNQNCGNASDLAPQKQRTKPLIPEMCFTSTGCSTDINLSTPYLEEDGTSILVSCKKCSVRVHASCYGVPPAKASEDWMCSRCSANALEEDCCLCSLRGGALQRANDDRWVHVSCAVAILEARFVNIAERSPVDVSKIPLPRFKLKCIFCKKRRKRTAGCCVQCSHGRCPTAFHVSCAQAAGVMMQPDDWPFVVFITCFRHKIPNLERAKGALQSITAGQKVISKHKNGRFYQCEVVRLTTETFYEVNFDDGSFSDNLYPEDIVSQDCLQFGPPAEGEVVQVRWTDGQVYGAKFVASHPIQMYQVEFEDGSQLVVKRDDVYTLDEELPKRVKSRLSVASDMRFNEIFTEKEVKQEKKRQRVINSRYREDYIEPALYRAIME
L3MBTL1 inh = inhibitors of human L3MBTL1; Q9Y468; AlphaScreen L3MBTL1–H3K9me1 peptide binding; Potency, µM (doses to about 57.1 µM), for the others: at the top dose activity, negative = inhibition, most hits filed as inhibitors; 0.66% of 230,000 active; AID 485360; note: % is set by controls: 0 for no effect and ±100 for the full control effect; nearly all actives have a fitted effect of over 60% in size
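L3MBTL1 50 nM + b-AHA-H3(1-15)K9me1 75 nM, 30 min RT; compound added, 30 min RT; streptavidin donor/Ni-chelate acceptor beads 10 ug/mL each final, 30 min RT dark; AlphaScreen read.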
HP1b binding inh = inhibitors of HP1-beta chromodomain binding to methylated histone tails; P83916; AlphaScreen HP1-beta / biotin-H3K9me3 peptide binding; Potency, µM (top dose mostly 114 µM), without a hit: at the top dose activity change, negative = inhibition, actives largely listed as inhibitors; 0.56% of 390,000 active; note: nearly all actives have a fitted effect of over 70% in size
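Compound inhibition of the preformed complex between 50 nM HP1-beta and 50 nM biotinylated H3K9me3 peptide was read by AlphaScreen. Buffer was PBS pH 7.4 with 0.01% Tween-20. Incubations ran 30 min at room temperature, with 10 ug/mL donor/acceptor beads.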
Starred values were filed as active, the others as inactive; [ ] = another dose, or the depositor's remark. Calls come from the whole dose curve; as a rule, active = well fitted curve in the direction sought with a large enough effect; inconclusive = small, poorly fitted or top-dose-only effect, or another doubt; inactive = no such curve, though single readings can be large; an effect the other way counts as inactive or inconclusive. Potency is the fitted concentration of half-maximal effect.

`COc1ccc(CCNC(=O)CN(c2cc(C(F)(F)F)ccc2Cl)S(C)(=O)=O)cc1` gave BAZ2B block -1%, G9a block -9%[59 µM], JMJD2A Tudor inh -6% and HP1b binding inh 11%.
`CN1CCN(Cc2oc(CO)cc(=O)c2O)CC1` gave BAZ2B block inconclusive, Sfp inh -3%, G9a block inconclusive, JMJD2A Tudor inh 56µM* and HP1b binding inh 1%.
For CC(C)C[C@@H](CC(=O)N[C@H](CC(=O)N[C@@H]1CCNC[C@H]1C(=O)N[C@H](CC(=O)N[C@@H](CCC(=O)O)CC(=O)O)Cc1c[nH]c2ccccc12)C(C)C)NC(=O)[C@@H]1CNCC[C@H]1N the results were Sfp inh -18%.
`CN1CCS/C1=C/C=C1/SC(=S)N(Cc2ccccc2)C1=O` gave BAZ2B block 10µM*, Sfp inh inconclusive, G9a block inconclusive, JMJD2A Tudor inh inconclusive, L3MBTL1 inh inconclusive and HP1b binding inh 13µM*.
Screening CCc1cccc(NC(=O)CN(C)S(=O)(=O)c2ccc3c(c2)n(C)c(=O)c(=O)n3C)c1 returned BAZ2B block 4%, G9a block -4%[59 µM], JMJD2A Tudor inh 3% and HP1b binding inh 38%.
`CCOc1ccc(N=C2NN=C(c3cc(C)n(CC4CCCO4)c3C)CS2)cc1` (configuration not stated) gave BAZ2B block 71µM*, Sfp inh 56µM*, G9a block 16µM*, JMJD2A Tudor inh inconclusive, L3MBTL1 inh -2%[11.4 µM] and HP1b binding inh inconclusive.
For Cc1cc(N2C(=O)C(O)=C(C(=O)c3cc4ccccc4o3)C2c2cccs2)no1 (configuration not stated) the results were BAZ2B block inconclusive, Sfp inh -1%, G9a block 35µM*, JMJD2A Tudor inh inconclusive and HP1b binding inh -2%[57 µM].
`Cc1cccc(N2CCN(Cc3nnc(-c4ccc5c(c4)OCO5)o3)CC2)c1C` gave BAZ2B block -2%, G9a block -1%[59 µM], JMJD2A Tudor inh -7% and HP1b binding inh 14%.
For Cn1cccc1/C=N/NC(=O)c1ccncc1 the results were BAZ2B block -22%, Sfp inh 9%, G9a block 4%, JMJD2A Tudor inh -14%, L3MBTL1 inh -7% and HP1b binding inh 4%.
COC(=O)c1ccccc1NC(=O)CN1CCN(c2ccccn2)CC1 was read as BAZ2B block -14%, Sfp inh 20%, G9a block 3%, JMJD2A Tudor inh -22%, L3MBTL1 inh -1% and HP1b binding inh 36%.
CC(C)(C)C1CCC(=NNc2nc3ccccc3[nH]2)CC1 (configuration not stated) was read as BAZ2B block inconclusive, Sfp inh -9%, G9a block 40µM*, JMJD2A Tudor inh -28%, L3MBTL1 inh inconclusive and HP1b binding inh 27%.
O=C(CN1CCN(c2ncccn2)CC1)NCc1ccc2c(c1)OCO2 was read as BAZ2B block -18%, Sfp inh 5%, G9a block 8%, JMJD2A Tudor inh -6% and HP1b binding inh 26%.
COc1ccc2oc(C(=O)CCC(=O)O)c(N)c2c1 was read as BAZ2B block -9%, Sfp inh -7%, G9a block 50µM*, JMJD2A Tudor inh -5%, L3MBTL1 inh -2% and HP1b binding inh 70%.
Screening CCOc1cc(C(=S)N2CCOCC2)ccc1OC(=O)c1cccc(C)c1 returned BAZ2B block -36%, Sfp inh -3%, G9a block inconclusive, JMJD2A Tudor inh inconclusive, L3MBTL1 inh -9% and HP1b binding inh -6%.
Screening COc1ccc(/C(C)=N\Nc2nc(-c3ccccc3)cc(=O)[nH]2)cc1 returned BAZ2B block 11%, Sfp inh -4%, G9a block 8.9µM*, JMJD2A Tudor inh inconclusive, L3MBTL1 inh 13% and HP1b binding inh 23%.
Screening Cc1nnc(N2CCN(C(=O)Nc3cc(F)ccc3F)CC2)c2nn(-c3ccc(Cl)cc3)c(C)c12 returned BAZ2B block -14%, G9a block 5%[59 µM], JMJD2A Tudor inh -30% and HP1b binding inh 69%.
Cc1ccc(-c2nc(S(=O)(=O)c3ccccc3)c(SCC(=O)NCC3CCCO3)o2)cc1 (configuration not stated) was read as BAZ2B block -3%, Sfp inh -9%, G9a block 35µM*, JMJD2A Tudor inh -13% and HP1b binding inh 7%.
`COc1cc2c(cc1OC)Cc1cc(OC)c(OC)cc1Cc1cc(OC)c(OC)cc1C2` gave Sfp inh 2% and G9a block -15%[2.33 µM].
For Cc1ccc([S+](=O)([O-])N(c2ccccc2)[S+](=O)([O-])C(F)(F)F)cc1 the results were Sfp inh 7%.
Cc1ccc(CSCC(=O)Nc2cc(S(=O)(=O)N3CCOCC3)ccc2OC(C)C)cc1 was read as BAZ2B block inconclusive, G9a block 50µM*, JMJD2A Tudor inh -10%, L3MBTL1 inh 3% and HP1b binding inh 43%.

Compound activity: PubChem BioAssay, National Center for Advancing Translational Sciences (NCATS)
